Among all 1,100 compounds or so, about 350 (32%) were called active. No rule for the calls is given here. Only a sample is shown. Measured potencies and affinities stand elsewhere.
Assay: viability loss in CEM21 cells – cell-based, CellTiter-Glo luminescence, cherry-picked, cytotoxicity control for viral fusion inhibitor project, dose response (AID 652042)
Settings: CellTiter-Glo ATP luminescence, 24 h; series mostly up to 35 µM; activity change, negative = cytotoxicity: at the top concentration

Structure (SMILES)	activity change, negative = cytotoxicity
Cc1cc(C(=O)NC2CCCc3c2cnn3-c2ccc(C(C)(C)C)cc2)nn1C (stereo not given)	-25% (inactive)
CC(C)(C)c1ccc(-n2ncc3c2CCCC3NC(=O)CN2CCCC2=O)cc1 (stereo not given)	-8.24% (inactive)
CCC12CN(S(=O)(=O)c3ccc(C)cc3)CC(CC)(CN(S(=O)(=O)c3ccc(C)cc3)C1)C2=O	-6.76% (inactive)
O=C(C[C@@H]1C/C=C/CC[C@@H](Cc2ccc(F)cc2)C(=O)O[C@H](c2ccccc2)CNC1=O)NCCO	2.11% (inactive)
CC[C@@]12C(=O)N(c3ccc(C)cc3)C(=O)N1[C@H](c1ccc(OC)cc1)[C@@H]1C(=O)N(C(C)(C)C)C(=O)[C@@H]12	4.19% (inactive)
O=C(c1ccc2ncsc2c1)N1CCN(c2nc3ccccc3s2)CC1	-1.8% (inactive)
Cc1cc(CSc2ccccc2)ccc1NC(=O)c1ccc(CN2CCOCC2)cc1	-22.6% (inactive)
CCCOc1ccc2ccccc2c1/C=N/n1cnnc1	-10.6% (inactive)
CS(=O)(=O)N1CCN(c2ccccc2NC(=O)C(c2ccccc2)c2ccccc2)CC1	-6.99% (inactive)
COC(=O)C[C@H]1C=C[C@H](NC(=O)c2ccccn2)[C@@H](CO)O1	-6.35% (inactive)
C[C@@H]1CNC(=O)c2c(C(=O)N3CCN(c4ccccc4)CC3)ncn21	4.32% (inactive)
O=C(N(Cc1ccccc1)c1ccccn1)C12CC3CC(CC(C3)C1)C2	-12.9% (inactive)
CCNC1CCC(Nc2ccnc3cc(Cl)ccc23)CC1 (stereo not given)	-10.5% (inactive)
O=C(Nc1cccc(F)c1)c1cc(S(=O)(=O)N2CCC(C(=O)O)CC2)ccc1F	4.19% (inactive)
CC(C)OCCCn1c(=S)[nH]c2ccc(N3CCOCC3)cc2c1=O	-6.55% (inactive)
Cc1ccc(C(=O)CN2C(=O)c3ccccc3S2(=O)=O)cc1	2.43% (inactive)
O=C(Nc1ccccc1N1CCN(C(=O)c2ccccc2)CC1)c1ccc(Br)o1	-14.8% (inactive)
O=C(c1ccc(S(=O)(=O)Nc2ccc(F)cc2)cc1)N1CCN(C(=O)c2ccco2)CC1	-14.6% (inactive)
CCOC(=O)c1cccc(NS(=O)(=O)c2ccc(NC(C)=O)cc2)c1	-14.2% (inactive)
COc1cc2c(c(OCC(=O)NC(C)C)c1)C(=O)O[C@@H](C)CCCC(=O)CCCCC2	-11.1% (inactive)
Nc1c(Cl)cc2c(c1Oc1ccccc1)C(=O)c1ccccc1C2=O	-9.65% (inactive)
CN(Cc1cccs1)c1ncnc2sccc12	-3.99% (inactive)
C[C@@H]1CN([C@H](C)CO)C(=O)c2cccc(NC(=O)c3ccncc3)c2O[C@H]1CN(C)CC1CCCCC1	-4.35% (inactive)

Structure (SMILES)	activity change, negative = cytotoxicity
C[C@H]1CN([C@@H](C)CO)C(=O)c2cccc(NC(=O)c3ccncc3)c2O[C@@H]1CN(C)C(=O)Nc1cccc2ccccc12	-0.319% (inactive)
C[C@@H]1CN([C@H](C)CO)C(=O)c2cccc(NC(=O)c3ccncc3)c2O[C@@H]1CN(C)Cc1ccc(C(=O)O)cc1	10.9% (inactive)
C[C@@H]1CN([C@H](C)CO)C(=O)c2cccc(NC(=O)C3CCCCC3)c2O[C@H]1CN(C)Cc1ccccc1	-15.4% (inactive)
CC(C)(C)c1ccc(-c2noc(CCC(N)=O)n2)cc1	-3.94% (inactive)
CCCN(CC(=O)Nc1ccccc1OC)C(=O)c1cccc(S(=O)(=O)NCc2ccccc2)c1	-4.51% (inactive)
CCOc1ccc(N(CC(=O)NCCSCc2ccc(Cl)cc2)S(C)(=O)=O)cc1	-10.1% (inactive)
COc1ccc(Cl)cc1NC(=O)CN(C1CCCCC1)S(C)(=O)=O	-3.12% (inactive)
Cc1n[nH]c(C)c1S(=O)(=O)N(CC(=O)NC1CCCC1)c1ccc(C(C)C)cc1	-9.43% (inactive)
C#CCn1c(=O)c2c(ncn2C)n(C)c1=O	5.78% (inactive)
C=C1CCN([C@H](C(=O)OCc2cccc(C)c2)C(C)C)S(=O)(=O)c2ccccc21	-17.6% (inactive)
O=C(Nc1cc(Cl)cc(Cl)c1)C(c1ccccc1)N1CCCCC1 (stereo not given)	-16.6% (inactive)
CCN1C(=O)[C@H]2[C@H]3CN=C(SCc4ccc(Cl)cc4)N3[C@@](CC)(C(=O)OC)[C@H]2C1=O	0.196% (inactive)
Cc1onc(-c2ccccc2)c1C(=O)OCCOc1cccc(Cl)c1	-30.9% (inactive)
CCn1c(C)cc(C(=O)CN2C(=O)c3ccccc3S2(=O)=O)c1C	-4.76% (inactive)
O=C(Nc1cc2c3c(c1)CC(=O)N3CCC2)c1ccc(Cl)cc1	-10.3% (inactive)
O=C(NCCCc1nc2ccccc2[nH]1)c1ccco1	7.11% (inactive)
CN(c1ccccc1)S(=O)(=O)c1ccc(Cl)c(C(=O)Nc2nc3ccccc3[nH]2)c1	-10.4% (inactive)
CCNC(=O)C[C@H]1CC[C@@H]2[C@@H](COc3ccc(NC(=O)Nc4cccc(OC)c4)cc3C(=O)N2C)O1	-7.07% (inactive)
Cc1[nH]c2ccccc2c1/C=N\NC(=O)c1ccccc1Cl	-0.294% (inactive)
COc1cccc(-c2noc(C3CCCN(S(=O)(=O)c4cccc(Cl)c4C)C3)n2)c1 (stereo not given)	-13.6% (inactive)
CCOc1cccc(N(C(=O)Cc2cccs2)C(C(=O)NC2CCCCC2)c2cccn2C)c1 (stereo not given)	-7.71% (inactive)
Cc1ccc2c(c1)C(=C(C#N)C#N)CCN2	-9.93% (inactive)
COc1ccc(C(=O)CN2C(=O)c3ccccc3S2(=O)=O)cc1	-4.85% (inactive)

Structure (SMILES)	activity change, negative = cytotoxicity
COc1cc(/C=N/NS(=O)(=O)c2ccc(C)cc2)ccc1OCc1cccc(C(=O)O)c1	0.914% (inactive)
COC(=O)C1(C(=O)OC)C[C@H](c2ccc(OC)cc2)N(Cc2ccccc2OC)[C@@H]1c1ccccc1	-18.7% (inactive)
CCOc1ccccc1CNc1ncnc2ccc(-c3c(C)noc3C)cc12	-30.7% (inactive)
CCCCn1c(CN(C)Cc2ccccc2)nc2c1c(=O)n(C)c(=O)n2C	-25.1% (inactive)
CCCNC(=O)C[C@H]1C[C@H]2c3cc(NC(=O)CN(C)C)ccc3O[C@H]2[C@@H](CO)O1	-3.17% (inactive)
CC[C@@]1(C(=O)OC)N[C@H](CN(C)C(=O)Nc2ccc(C(F)(F)F)cc2)[C@@H]2C(=O)N(Cc3ccccc3)C(=O)[C@@H]21	-12.2% (inactive)
COC(=O)[C@]12CCCCC=C1N(Cc1ccco1)C(=O)[C@H](CC(=O)NCCc1ccccc1OC)C2	-6.68% (inactive)
Cn1c(=O)oc2cc(S(=O)(=O)NCc3ccncc3)ccc21	-8.94% (inactive)
OCCN1CCN(C(=S)c2ccc(-c3ccccc3)cc2)CC1	-1.55% (inactive)
CC1CCCN(C(=O)c2ccc(S(=O)(=O)N3CCC(c4nc5ccccc5s4)CC3)cc2)C1 (stereo not given)	-18.3% (inactive)
Cn1cc(S(=O)(=O)N2CCOCC2)cc1C(=O)Nc1cccc(Cl)c1	0.651% (inactive)
Cn1c(C(=O)N2CCN(c3nc4ccccc4s3)CC2)cc2sccc21	-6.53% (inactive)
CN(CC(=O)NCCc1ccc(S(N)(=O)=O)cc1)CC(=O)Nc1ccc(Cl)c(C(F)(F)F)c1	-6.11% (inactive)
CCN(C[C@H]1N[C@@](C)(C(=O)OC)[C@H]2C(=O)N(Cc3ccccc3)C(=O)[C@@H]12)C(=O)Nc1ccccc1	1.83% (inactive)
Nc1nc2c(ncn2[C@@H]2O[C@H](C(=O)NCC(c3ccccc3)c3ccccc3)[C@@H](O)[C@H]2O)c(=O)[nH]1	6.01% (inactive)
Nc1ncn([C@H]2C[C@H](O)[C@@H](CO)O2)c(=O)n1	-15.3% (inactive)
CCc1cc2c(NCc3ccco3)ncnc2s1	-10.4% (inactive)
COc1ccccc1-c1c(-c2ccc(O)cc2O)n[nH]c1C(F)(F)F	-5.87% (inactive)
C=C1CCN([C@H](C(=O)OCc2ccc(C)cc2)C(C)C)S(=O)(=O)c2ccccc21	-9.42% (inactive)
COC(=O)[C@]1(C)N[C@H](CN(C)S(=O)(=O)c2ccc(-c3ccccc3)cc2)[C@@H]2C(=O)N(Cc3ccccc3)C(=O)[C@@H]21	-2.53% (inactive)
O=C(NCc1ccco1)c1ccc(Cn2c(=O)c3ccccc3n(Cc3ccc(Cl)cc3)c2=O)cc1	1.32% (inactive)
COc1ccc(CCN(Cc2cccs2)S(=O)(=O)c2ccc(-n3cnnn3)cc2)cc1OC	-7.83% (inactive)
Nc1c(S(=O)(=O)c2cccs2)c2nc3ccccc3nc2n1CCc1ccccc1	0.984% [at 16 µM] (inactive)

Structure (SMILES)	activity change, negative = cytotoxicity
CCOC(=O)[C@@H]1[C@H]2COc3ccc(Br)cc3[C@@H]2N2C(=O)N(c3cccc(F)c3)C(=O)[C@@]12C	-9.37% (inactive)
Cn1c(=O)c2c(nc(Oc3ccc4ccccc4c3)n2C)n(C)c1=O	-10.1% (inactive)
COc1ccc(/C=C/c2nc(S(=O)(=O)c3ccccc3)c(NCCCN(C)C)o2)cc1OC	3.14% [at 16 µM] (inactive)
COc1cc(/C=N/O)ccc1OCc1ccc(C(=O)O)cc1	0.784% (inactive)
O=C(Nc1cc(Cl)cc(Cl)c1)C1CCC(=O)N1Cc1ccccc1Cl (stereo not given)	-8.05% (inactive)
CCCNC(=O)N1[C@H](C#N)[C@H](c2ccc(-c3cccc(OC)c3)cc2)[C@@H]1CO	-20.5% (inactive)
CN(C)C(=O)CCC(=O)N1CCCC(C(=O)c2ccc3c4c(cccc24)CC3)C1 (stereo not given)	-13.2% (inactive)
O=C(C[C@H]1C[C@H]2c3cc(NC(=O)NC4CCCC4)ccc3O[C@H]2[C@@H](CO)O1)NC1CCCCC1	-5.11% [at 30 µM] (inactive)
COC(=O)[C@@]12CCCN1[C@H](c1ccc(-c3ccc(F)cc3)c(OC)c1)[C@H]1C(=O)N(C)C(=O)[C@H]12	-14.3% (inactive)
O=C(c1ccccc1)N1CCN(c2ncnc3sc4c(c23)CCC4)CC1	-10.8% (inactive)
CCN(Cc1nc2cc(Cl)ccc2c(=O)[nH]1)C(=O)c1cc(C2CC2)nn1-c1ccccc1	-11% (inactive)
Cc1cc(C)c(CN2CCN(C(=O)Cn3cnc4c(NCc5ccccc5)ncnc43)CC2)c(C)c1	-20.7% (inactive)
O=C(Cn1ncc2c(=O)oc3ccccc3c21)N1CCC(N2CCCCC2)CC1	8.1% (inactive)
CCOC(=O)C1CCN(C(=O)c2ccc3c(c2)C(=O)N(c2ccccc2C)C3=O)CC1	0.54% (inactive)
COc1ccccc1CN1C(=O)CN(C2CCCCCC2)C(=O)C1c1ccc(F)cc1 (stereo not given)	-12.1% (inactive)
COc1ccccc1[C@@H]1C(c2ccc(F)cc2)=NN(c2ccccc2)[C@H]1C(=O)N1CCOC1=O	-13.4% (inactive)
CCN(C1CCCCC1)S(=O)(=O)c1ccc(S(=O)(=O)NCc2ccncc2)cc1	-5.76% (inactive)
CC[C@@]12C(=O)N(c3ccccc3)C(=O)N1[C@H](c1ccc(OC)cc1)[C@@H]1C(=O)N(C(C)(C)C)C(=O)[C@@H]12	-3.88% (inactive)
Cc1nc2sccn2c1-c1csc(NCc2ccccc2)n1	-22.7% (inactive)
O=C(CN(Cc1ccccc1)S(=O)(=O)c1ccc(F)cc1)NCCC1=CCCCC1	-20.4% (inactive)
O=C(CN(Cc1ccccc1F)S(=O)(=O)c1ccc(Cl)cc1)NCCC1=CCCCC1	-7.05% (inactive)

Reference: PubChem BioAssay AID652042 (Broad Institute, 2013)
